Experimental data published in PubChem BioAssay (Tox21).
A number with no mark means an inactive call. A call without a number means that no potency is given here. Activity calls are given as the source filed them. Unless noted, calls come from the whole dose curve; as a rule, active = well fitted curve in the direction sought with a large enough effect in the repeat runs; inconclusive = weak or mixed curves; inactive = no such curve, though single readings can be large; an effect the other way counts as inactive or inconclusive.

How the values were obtained:
[1] = qHTS assay to identify small molecule antagonists of the thyroid receptor (TR) signaling pathway - cell viability counter screen (AID 743064); note: nearly all actives have a fitted effect of over 50% in size; note: potency is the fitted concentration of half-maximal effect
Procedure, shortened: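 Rat GH3 pituitary tumor cells stably expressing two TR response elements driving luciferase were plated, rested 4 h, then dosed with library compounds and T3 (1 nM final). After 23.5 h at 37 °C, CellTiter-Fluor was added for 30 min and fluorescence recorded.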

[2] = qHTS assay to identify small molecule antagonists of the thyroid receptor (TR) signaling pathway (AID 743065); note: nearly all actives have a fitted effect of over 55% in size; note: potency is the fitted concentration of half-maximal effect
Procedure, shortened: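 GH3.TRE-Luc rat pituitary cells carrying two TR response elements driving luciferase were plated for 4 h, given compound plus 1 nM T3 (final), and incubated 23.5 h at 37 C. ONE-Glo luminescence measured reporter inhibition; CellTiter-Fluor fluorescence tracked cytotoxicity.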

[3] = test system: thyroid hormone receptor (rat, GH3 cells); assay: qHTS assay to identify small molecule agonists of the thyroid receptor (TR) signaling pathway (AID 743066; calls by dose curve)
[4] = molecular target: Estrogen receptor (Homo sapiens) (UniProt P03372); assay: qHTS assay to identify small molecule agonists of the estrogen receptor alpha (ER-alpha) signaling pathway (AID 743075; calls by dose curve)
Chain of Estrogen receptor (Homo sapiens) (P03372 whole entry, looked up): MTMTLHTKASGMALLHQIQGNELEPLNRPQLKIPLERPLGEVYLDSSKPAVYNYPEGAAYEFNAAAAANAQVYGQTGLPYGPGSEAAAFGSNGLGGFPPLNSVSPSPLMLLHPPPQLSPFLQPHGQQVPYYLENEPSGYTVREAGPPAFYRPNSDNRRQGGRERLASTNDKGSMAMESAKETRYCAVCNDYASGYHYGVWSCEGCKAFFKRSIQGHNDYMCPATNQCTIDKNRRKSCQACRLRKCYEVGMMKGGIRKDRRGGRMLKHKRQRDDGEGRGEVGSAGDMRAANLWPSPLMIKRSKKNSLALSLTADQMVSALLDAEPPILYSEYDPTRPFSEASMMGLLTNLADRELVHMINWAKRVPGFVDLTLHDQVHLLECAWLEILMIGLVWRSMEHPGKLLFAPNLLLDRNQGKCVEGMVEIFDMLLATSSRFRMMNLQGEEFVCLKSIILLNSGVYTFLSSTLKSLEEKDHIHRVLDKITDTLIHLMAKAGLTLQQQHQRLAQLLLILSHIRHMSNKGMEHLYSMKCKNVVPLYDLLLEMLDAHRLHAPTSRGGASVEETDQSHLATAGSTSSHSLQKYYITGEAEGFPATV

[5] = qHTS assay to identify small molecule antagonists of the estrogen receptor alpha (ER-alpha) signaling pathway using the BG1 cell line - cell viability counter screen (AID 743081);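 note: compound given together with 17beta-estradiol as the ER stimulus; nearly all actives have a fitted effect of over 45% in size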; note: potency is the fitted concentration of half-maximal effect
[6] = molecular target: Aromatase (Homo sapiens) (UniProt P11511); assay: qHTS assay to identify aromatase inhibitors (AID 743083); note: nearly all actives have a fitted effect of over 55% in size; note: potency is the fitted concentration of half-maximal effect
Chain of Aromatase (Homo sapiens) (P11511 whole entry, looked up): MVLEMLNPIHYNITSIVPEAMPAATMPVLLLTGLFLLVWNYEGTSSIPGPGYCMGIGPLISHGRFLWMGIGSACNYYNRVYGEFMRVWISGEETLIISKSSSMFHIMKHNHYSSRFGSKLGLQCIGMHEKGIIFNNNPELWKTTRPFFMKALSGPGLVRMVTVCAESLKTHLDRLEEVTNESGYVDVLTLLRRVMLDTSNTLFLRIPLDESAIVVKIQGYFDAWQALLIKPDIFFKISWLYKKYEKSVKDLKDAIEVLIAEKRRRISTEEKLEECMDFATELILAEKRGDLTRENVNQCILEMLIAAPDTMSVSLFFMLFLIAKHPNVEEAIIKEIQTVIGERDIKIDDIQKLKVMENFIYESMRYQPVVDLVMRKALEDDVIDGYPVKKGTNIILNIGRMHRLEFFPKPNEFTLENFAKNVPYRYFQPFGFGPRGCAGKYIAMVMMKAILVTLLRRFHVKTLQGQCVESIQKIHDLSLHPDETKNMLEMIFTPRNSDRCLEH

[7] = qHTS assay to identify aromatase inhibitors - cell viability counter screen (AID 743084);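 note: cells stimulated with testosterone during compound exposure; nearly all actives have a fitted effect of over 55% in size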; note: potency is the fitted concentration of half-maximal effect
[8] = molecular target: Aryl hydrocarbon receptor (Homo sapiens) (UniProt P35869); assay: qHTS assay to identify small molecule that activate the aryl hydrocarbon receptor (AhR) signaling pathway (AID 743085);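 note: HG2L7.5c1 human HepG2 liver cells with stably integrated DRE-driven firefly reporter; nearly all actives have a fitted effect of over 15% in size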
Chain of Aryl hydrocarbon receptor (Homo sapiens) (P35869 whole entry, looked up): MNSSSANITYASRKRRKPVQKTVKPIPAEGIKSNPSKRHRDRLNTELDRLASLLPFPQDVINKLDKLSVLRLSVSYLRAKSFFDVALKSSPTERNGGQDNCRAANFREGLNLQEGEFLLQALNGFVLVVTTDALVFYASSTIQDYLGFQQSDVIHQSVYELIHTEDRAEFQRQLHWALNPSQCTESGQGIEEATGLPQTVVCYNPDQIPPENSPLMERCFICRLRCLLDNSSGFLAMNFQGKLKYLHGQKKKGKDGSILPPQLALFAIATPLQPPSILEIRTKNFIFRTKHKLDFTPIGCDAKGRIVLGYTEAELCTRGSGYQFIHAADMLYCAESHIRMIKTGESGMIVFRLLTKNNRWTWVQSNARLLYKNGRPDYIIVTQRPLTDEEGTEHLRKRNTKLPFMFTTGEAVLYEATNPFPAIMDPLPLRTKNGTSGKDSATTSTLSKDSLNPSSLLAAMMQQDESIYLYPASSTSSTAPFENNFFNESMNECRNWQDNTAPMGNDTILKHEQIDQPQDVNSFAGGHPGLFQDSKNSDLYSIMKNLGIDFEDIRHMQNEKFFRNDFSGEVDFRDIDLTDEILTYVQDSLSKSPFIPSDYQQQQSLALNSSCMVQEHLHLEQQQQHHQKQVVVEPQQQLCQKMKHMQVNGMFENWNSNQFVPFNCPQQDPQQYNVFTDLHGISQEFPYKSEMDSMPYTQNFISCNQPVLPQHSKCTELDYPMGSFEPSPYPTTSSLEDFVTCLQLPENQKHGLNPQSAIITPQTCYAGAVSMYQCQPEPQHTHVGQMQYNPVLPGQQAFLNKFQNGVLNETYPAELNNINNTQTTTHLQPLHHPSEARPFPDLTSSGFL
Procedure, shortened: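 Compounds were tested in HepG2 hepatocellular carcinoma cells harbouring a stably integrated luciferase gene under control of 20 DREs. Increased reporter signal after 24 h treatment at 37C was taken as AhR activation.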

[9] = molecular target: Peroxisome proliferator-activated receptor gamma (Homo sapiens) (UniProt P37231); assay: qHTS assay to identify small molecule agonists of the peroxisome proliferator-activated receptor gamma (PPARg) signaling pathway (AID 743094; active = well fitted activation curve with a large enough effect in the signal ratio in the repeat runs, not every such curve was filed as active; inconclusive = weak or mixed curves, or effect the other way; inactive = no such curve, though single readings can be large or run the other way; the % refers to the signal ratio)
Chain of Peroxisome proliferator-activated receptor gamma (Homo sapiens) (P37231 whole entry, looked up): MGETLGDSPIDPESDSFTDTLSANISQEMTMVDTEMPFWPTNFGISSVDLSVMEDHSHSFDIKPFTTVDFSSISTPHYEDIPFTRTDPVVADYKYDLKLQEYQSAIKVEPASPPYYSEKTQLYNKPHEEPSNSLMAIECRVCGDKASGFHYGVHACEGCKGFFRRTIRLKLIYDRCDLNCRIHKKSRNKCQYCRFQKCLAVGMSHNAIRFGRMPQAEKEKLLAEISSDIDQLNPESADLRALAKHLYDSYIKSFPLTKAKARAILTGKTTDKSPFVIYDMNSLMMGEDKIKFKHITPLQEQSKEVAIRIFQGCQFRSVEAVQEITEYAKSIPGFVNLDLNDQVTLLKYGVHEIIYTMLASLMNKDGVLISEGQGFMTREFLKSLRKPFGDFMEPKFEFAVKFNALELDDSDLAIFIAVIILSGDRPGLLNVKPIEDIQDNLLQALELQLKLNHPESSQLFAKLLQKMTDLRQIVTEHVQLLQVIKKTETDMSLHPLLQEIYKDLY
Procedure, shortened: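 Agonist activity was taken from a beta-lactamase reporter (FRET substrate, 1 h at room temperature) in HEK293H cells carrying a PPARg UAS-bla construct. Compounds in DMSO were incubated 17 h at 37C after a 5 h cell pre-incubation.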

[10] = qHTS assay to identify small molecule phospholipidosis (PLD) inducers (AID 1259344; active = well fitted curve in the direction sought with a large enough effect; inconclusive = small, poorly fitted or top-dose-only effect, or another doubt; inactive = no such curve, though single readings can be large; an effect the other way counts as inactive or inconclusive)
Procedure, shortened: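 Cells (HepG2, 900 per well) attach for 4 h, receive LipidTOX Red and compound together, incubate 24 h at 37 C, are fixed 30 min with paraformaldehyde/Hoechst, then imaged at one site per well.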

[11] = molecular target: Nuclear receptor subfamily 1 group I member 2 (Rattus norvegicus) (UniProt Q9R1A7); assay: Rat pregnane X receptor (rPXR) activation by small molecules, qHTS assay (AID 1346983); conditions: rPXR luciferase reporter cells, One-Glo luminescence, 24 h; max activation: hits give high values; note: nearly all actives have a fitted effect of over 20% in size; note: potency is the fitted concentration of half-maximal effect
Chain of Nuclear receptor subfamily 1 group I member 2 (Rattus norvegicus) (Q9R1A7 whole entry, looked up): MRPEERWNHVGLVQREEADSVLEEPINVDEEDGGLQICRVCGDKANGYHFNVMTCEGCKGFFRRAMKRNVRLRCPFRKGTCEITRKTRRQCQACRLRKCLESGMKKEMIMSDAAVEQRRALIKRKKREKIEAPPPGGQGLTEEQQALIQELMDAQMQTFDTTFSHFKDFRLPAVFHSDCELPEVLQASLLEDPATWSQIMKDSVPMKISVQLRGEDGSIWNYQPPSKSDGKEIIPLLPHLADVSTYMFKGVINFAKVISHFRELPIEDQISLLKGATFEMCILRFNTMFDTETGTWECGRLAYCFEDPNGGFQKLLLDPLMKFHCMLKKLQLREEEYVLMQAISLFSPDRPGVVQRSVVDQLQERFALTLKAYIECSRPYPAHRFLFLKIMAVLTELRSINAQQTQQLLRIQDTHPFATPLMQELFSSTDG
Procedure, shortened: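 Cell-based rPXR luciferase reporter assay, 2,000 cells per well, rested 5hr at 37 C before compound addition in DMSO, then 24 hr at 37 C. One-Glo reagent was added and luminescence read after 30 min at room temperature.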

[12] = molecular target: Nuclear receptor subfamily 1 group I member 2 (Homo sapiens) (UniProt O75469); assay: Human pregnane X receptor (PXR) activation by small molecules, qHTS assay (AID 1346985); note: nearly all actives have a fitted effect of over 40% in size; note: potency is the fitted concentration of half-maximal effect
Procedure, shortened: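 DPX-2 cells (HepG2 co-transfected with a PXR response element and a CYP3A4-promoter luciferase construct) were seeded at 2,000 per well, rested 5 hr at 37C, then exposed to DMSO-dissolved compounds for 24 hr. Activation was read as luciferase luminescence.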

[13] = molecular target: Estrogen receptor (Homo sapiens) (UniProt P03372); assay: qHTS assay to identify small molecule antagonists of the estrogen receptor alpha (ER-alpha) signaling pathway (AID 743069; active = well fitted curve in the direction sought with a large enough effect in the signal ratio in the repeat runs, not every such curve was filed as active; inconclusive = weak or mixed curves, or effect the other way; inactive = no such curve, though single readings can be large or run the other way; the % refers to the signal ratio; note: potency is the fitted concentration of half-maximal effect)
Procedure, shortened: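 Screening used a UAS-driven beta-lactamase reporter integrated into HEK293 cells expressing ER-alpha, stimulated with 17beta-estradiol alongside test compounds over 18 hr at 37C; signal came from LiveBLAzer B/G FRET fluorescence.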

[14] = qHTS assay to identify small molecule antagonists of the estrogen receptor alpha (ER-alpha) signaling pathway - cell viability counter screen (AID 743074; calls by dose curve; note: nearly all actives have a fitted effect of over 45% in size)
[15] = molecular target: Estrogen receptor (Homo sapiens) (UniProt P03372); assay: qHTS assay to identify small molecule agonists of the estrogen receptor alpha (ER-alpha) signaling pathway using the BG1 cell line (AID 743079); conditions: BG1Luc4E2 cells, ERE-luciferase agonist, 22 h; activation: at 70.3 µM (top of the series); note: nearly all actives have a fitted effect of over 20% in size
[16] = qHTS assay to identify small molecule antagonists of the estrogen receptor alpha (ER-alpha) signaling pathway using the BG1 cell line (AID 743080; calls by dose curve;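 note: BG1 cells stimulated with 17beta-estradiol alongside compound; nearly all actives have a fitted effect of over 25% in size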)
Procedure, shortened: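 Readout is ONE-Glo luminescence, taken 30 min at room temperature after reagent addition, preceded by a CellTiter-Fluor viability read; BG1-Luc-4E2 cells had received compound and 17beta-estradiol for 21.5 h at 37 C.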

[17] = qHTS assay to identify small molecule that activate the aryl hydrocarbon receptor (AhR) signaling pathway - cell viability counter screen (AID 743086);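 note: HepG2 liver cells carrying the AhR DRE luciferase reporter; nearly all actives have a fitted effect of over 45% in size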
Procedure, shortened: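 HepG2-AhR-luc (HG2L7.5c1) cells, 4000/well, were preincubated 5 h at 37C, exposed to compound in qHTS format for 24 hr at 37C, then given CellTiter-Fluor for 30 min; viability was read as fluorescence in the reporter wells.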

[18] = molecular target: Nuclear receptor subfamily 1 group I member 2 (Homo sapiens) (UniProt O75469); assay: CYP3A4 induction through human pregnane X receptor (PXR) by small molecules, qHTS assay (AID 1346984); note: nearly all actives have a fitted effect of over 40% in size; note: potency is the fitted concentration of half-maximal effect
Procedure, shortened: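 Read-out is luminescence after One-Glo addition, following a 3 hr, 37C incubation with Luciferin-IPA CYP3A4 substrate (3uM final). Before that, compounds were on DPX-2 cells (HepG2 co-transfected with PXR element plus CYP3A4-promoter luciferase) for 24 hr at 37C.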

SMILES | Potency [1] | Potency [2] | Potency [3] | Potency [4] | Potency [5] | Potency [6] | Potency [7] | Potency [8] | Potency [9] | Potency [10] | max activation [11] | Potency [12] | Potency [13] | Potency [14] | Potency [15] | Potency [16] | Potency [17] | Potency [18] | Potency [11]
CN(C)c1ccc(C(=C2C=CC(=[N+](C)C)C=C2)c2c(O)c(S(=O)(=O)[O-])cc3cc(S(=O)(=O)O)ccc23)cc1 | 29.8 µM (active) | 11.9 µM (active) | inactive | inactive | 23.7 µM (active) | 26.6 µM (active) | 29.8 µM (active) | inactive | inactive | inactive | -15.3% | inactive |  |  |  |  |  |  | 
CCC(Oc1ccccc1)C(=O)N[C@@H]1C(=O)N2[C@@H]1SC(C)(C)[C@@H]2C(=O)O (some centres undefined) | inactive | inactive | inactive | inactive | inactive | inactive | inactive | inactive | inactive | inactive | -1.86% | inactive | inactive | inactive | inactive | inactive | inactive |  | 
CC(=C\c1ccccc1)/C=C1/SC(=S)N(CC(=O)O)C1=O |  |  | inactive | inactive | 29.8 µM (active) | inactive | inactive | inactive |  | inactive | 4.01% |  | inactive | inactive | inactive | inactive | inactive | inactive | 
COc1cc([C@@H]2c3cc4c(cc3C(O[C@@H]3O[C@@H]5COC(c6cccs6)O[C@H]5[C@H](O)[C@H]3O)C3COC(=O)[C@@H]32)OCO4)cc(OC)c1O (some centres undefined) | 2.37 µM (active) | 0.531 µM (active) | inactive | inactive |  |  |  | inactive |  | inactive |  | 10 µM (active) | 6.74 µM [inconclusive] (active) | inactive |  |  | inactive |  | 28.2 µM (active)
C=C1CC[C@@H]2[C@](C)(CO)[C@H](O)CC[C@@]2(C)[C@@H]1C/C=C1/C(=O)OC[C@H]1O | 21.1 µM (active) | 23.7 µM (active) |  | inactive | inactive | inactive |  | inactive |  | inactive | -5.66% | inactive |  | inactive | inactive |  | inactive |  | 
Cc1nc(NS(=O)(=O)c2ccc(N)cc2)nc(C)c1Br | inactive | inactive | inactive | inactive | inactive | inactive | inactive | inactive | inactive | inactive | -1.45% | inactive | inactive | inactive | inactive | inactive | inactive |  | 
CC(=O)Nc1ccc(OC(=O)c2ccccc2O)cc1 | inactive | inactive | inactive |  | inactive | inactive | inactive | inactive | inactive | inactive | -2.95% | inactive |  | inactive |  |  |  |  | 
COC(=O)[C@H]1[C@H]2C[C@@H]3c4[nH]c5cc(OC)ccc5c4CCN3C[C@H]2C[C@H](OC)[C@@H]1OC |  | inactive | inactive | inactive | inactive | inactive | inactive |  |  | inactive | 6.76% |  |  | inactive | inactive | inactive | inactive | inactive | 
CN[C@@H]1[C@@H](O)[C@@H](O[C@@H]2[C@@H](O)[C@H](O[C@H]3O[C@H](CN)[C@@H](O)[C@H](O)[C@H]3O)[C@@H](N)C[C@H]2NC(=O)C(O)CN)OC[C@]1(C)O (some centres undefined) | inactive | inactive | inactive | inactive | inactive | inactive | inactive |  |  | inactive | -5.41% | inactive | inactive | inactive | inactive | inactive |  |  | 
CC(C)C(=O)OCC(=O)[C@@]12O[C@H](C3CCCCC3)O[C@@H]1C[C@H]1[C@@H]3CCC4=CC(=O)C=C[C@]4(C)[C@H]3[C@@H](O)C[C@@]12C | 18.8 µM (active) | 10.6 µM (active) | inactive | inactive | inactive | inactive | inactive |  | inactive | inactive |  | 0.631 µM (active) | 21.3 µM [inconclusive] (active) | inactive |  |  | inactive |  | 7.94 µM (active)
CC1CC(OC(=O)C(O)c2ccccc2)CC(C)(C)C1 (centres undefined) |  |  | inactive | inactive | inactive | inactive |  |  | inactive | inactive | -1.68% |  | inactive | inactive | inactive | inactive | inactive | inactive | 
CCOC(=O)C1=C[C@@H](OC(CC)CC)[C@H](NC(C)=O)[C@@H](N)C1 | inactive | inactive | inactive |  |  | inactive | inactive | inactive | inactive | inactive | -4.38% | inactive |  | inactive |  |  | inactive |  | 
O=C(O)c1nc(=O)[nH]c(=O)[nH]1 | inactive | inactive | inactive |  | inactive | inactive | inactive | inactive |  | inactive | -2.15% | inactive |  | inactive |  |  | inactive |  | 
CCCC(=O)Nc1c(I)cc(I)c(CC(CC)C(=O)O)c1I (centres undefined) |  |  | inactive | inactive |  | inactive |  |  | inactive | inactive | -4.56% |  | inactive | inactive | inactive | inactive |  | 22.4 µM (active) | 
